Measurements published in PubChem BioAssay AID778 (Sanford-Burnham Center for Chemical Genomics, 2007).
About 20,000 (21%) of roughly 96,000 compounds were called active. A selection follows. A number with no mark means an inactive call.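 The calls were made as follows: active = CYP2C19 inhibition above a set limit at 5 µM in the primary screen (cut at about 50% in these data); inactive = the rest.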

What follows are molecules tested against Cytochrome P450 2C19 (Homo sapiens) (UniProt P33261) (assay: blockers of cytochrome P450 2C19 activity – biochemical, luminescence, ADME assay, primary screen (AID 778;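 also: plate controls were negative control wells for no effect and 2.5 mM tranylcypromine positive control for full effect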)). Conditions: CYP2C19 Supersomes, luciferin-H EGE luminescence, 30 min; at 5 µM; stronger effect = higher value.
Chain of Cytochrome P450 2C19 (Homo sapiens) (P33261 whole entry, looked up): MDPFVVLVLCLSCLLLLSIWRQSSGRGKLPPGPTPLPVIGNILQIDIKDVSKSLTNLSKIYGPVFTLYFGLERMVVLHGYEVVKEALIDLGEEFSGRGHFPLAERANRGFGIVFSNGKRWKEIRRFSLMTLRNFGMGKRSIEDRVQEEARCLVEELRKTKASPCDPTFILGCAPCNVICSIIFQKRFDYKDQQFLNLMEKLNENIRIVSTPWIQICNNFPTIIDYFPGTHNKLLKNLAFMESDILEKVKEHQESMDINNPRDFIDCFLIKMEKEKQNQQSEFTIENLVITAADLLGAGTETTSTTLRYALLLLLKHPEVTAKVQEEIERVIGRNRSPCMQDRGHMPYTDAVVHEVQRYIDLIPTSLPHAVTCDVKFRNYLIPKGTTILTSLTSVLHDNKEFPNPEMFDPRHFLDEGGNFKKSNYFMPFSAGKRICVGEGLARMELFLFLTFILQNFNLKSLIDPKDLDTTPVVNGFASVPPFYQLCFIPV
`O=C(COc1ccc(Cl)cc1)N1CCN(c2cccc(C(F)(F)F)c2)CC1` was tested, and the inhibition was 41.1%. For `O=C(Nc1ccncc1)c1cc2ccccc2o1`, the inhibition was 99.6% (active). Molecule `Cc1ccc(S(=O)(=O)NCC(=O)OCC(=O)N2CCc3ccccc32)cc1` has an inhibition of -3.8%. `O=C(c1cccc(S(=O)(=O)N2CCOCC2)c1)N1CCOCC1` showed an inhibition of -6.3%. For `COC(=O)C1=CN(C)C=C(C(=O)OC)C1c1ccc(Cl)cc1Cl`, the inhibition was 74.5% (active). Molecule `Cc1cc(C)c2nc(N3CCCC3)c(C#N)cc2c1` has an inhibition of -2.3%. With `O=C(Oc1ccccc1)Oc1ccc2c(c1)oc(=O)c1ccccc12` the inhibition was -10.9%. `CC(C)(C)n1c(=O)[nH]c2c(c1=O)CCC2` was tested, and the inhibition was -16.7%. In the case of `COC(=O)c1oc2ccc(Br)cc2c1NC(C)=O`, the inhibition is reported as 14.7%. In the case of `CCC(C)NC(=O)CSC1=Nc2ccccc2C2=NC(CCC(=O)NCc3ccco3)C(=O)N12` (stereo not drawn), the inhibition is reported as 6.1%. For `CCOc1ccccc1C1CC(c2ccccc2)Nc2nc(N)nn21` (stereo not drawn), the inhibition was 44.9%. For `Cc1cc(C)cc(OCc2nnc(SCC(=O)Nc3ccccc3)o2)c1`, the inhibition was 2.4%. `Cn1cccc1C(=O)NC(=O)COC(=O)Cc1coc2ccc3ccccc3c12` showed an inhibition of 31.8%. `COc1ccc(CCn2c(NCCCN3CCOCC3)nc3c2c(=O)[nH]c(=O)n3C)cc1` showed an inhibition of 25.2%. In the case of `COC(=O)c1c(NC(=O)CSc2nncs2)sc2c1CCCCC2`, the inhibition is reported as 82.9% (active). `O=C(Cn1ccc([N+](=O)[O-])n1)NCc1cccs1` was tested, and the inhibition was 0.6%. With `Oc1c(C(c2ccco2)N2CCC3(CC2)OCCO3)sc2ncnn12` (stereo not drawn) the inhibition was 68.4% (active). `Cc1cc(NC(=O)CCC(=O)N(c2ccccc2)C(C(=O)NC2CCCC2)c2ccncc2)no1` (stereo not drawn) gave an inhibition of 46.5%. Work on `CN(C(=O)CC(NC(=O)c1ccccc1)(c1ccccc1)c1ccccc1)c1ccccc1` yielded an inhibition of 36.4%. `CC(C)(C)NC(=O)Cn1cnc([N+](=O)[O-])n1` gave an inhibition of 6.1%. `COc1ccccc1N1CCN(C(=O)c2cn(-c3ccccc3)nc2-c2cccnc2)CC1` was tested, and the inhibition was 93.8% (active). `Cc1[nH]c2ccccc2c1C(=O)COC(=O)C(C)C` showed an inhibition of 25.9%. Work on `CCCCNC(=O)c1ccccc1NC(=O)c1ccccc1N(C)S(C)(=O)=O` yielded an inhibition of 14.4%. `CCOc1cccc(C(=O)Nc2cnn(Cc3ccccc3)c2)c1` was tested, and the inhibition was 8.6%. With `Cc1cccc(-n2ncc(C#N)c2-n2cccc2)c1` the inhibition was 21.9%. `COc1ccc(OC)c(NC(=O)CSc2nc3cccnc3n2C)c1` showed an inhibition of 40.2%. `O=C(O)CCC(=O)Nc1ccc(N2CCOCC2)cc1` gave an inhibition of -9%. `CCOC(=O)CNC(=O)CSc1nnc(-c2cccc(OC)c2)n1CC` was tested, and the inhibition was 20.1%. `O=C(NCCc1ccccc1)c1ccc(NC2=NC3CS(=O)(=O)CC3S2)cc1` (stereo not drawn) showed an inhibition of 5%. `CCN(CC)c1ccc2oc(=O)c(C)nc2c1` was tested, and the inhibition was 18.7%. Molecule `Cn1c(=O)c2c(ncn2CC(=O)N2CCN(c3ccccc3)CC2)n(C)c1=O` has an inhibition of 4.9%. For `O=C(NCCCCO)C(F)(F)C(F)(F)C(F)(F)C(=O)NCCCCO`, the inhibition was 9.4%. With `COC(=O)c1ccc(NC(=O)CSc2nnc(CNc3ccc(OC)cc3)n2C)cc1` the inhibition was 29.7%. For `Nn1c(SCC(=O)NC(=O)NC2CCCC2)nnc1-c1ccccc1F`, the inhibition was 27.9%. In the case of `O=C(COc1ccc2oc3c(c2c1)CCCC3)Nc1ccccn1`, the inhibition is reported as 21.2%. `O=C(Cn1nc(Cc2cccnc2)c2ccccc2c1=O)NCC1COc2ccccc2O1` (stereo not drawn) gave an inhibition of 36.1%. For `Cc1nc(NC2=NC(C(=O)Nc3ccc(Cl)cc3)CC(=O)N2)nc2ccccc12` (stereo not drawn), the inhibition was 2.5%. `COC(=O)CNC(=O)c1ccccc1F` was tested, and the inhibition was -5.1%. In the case of `S=c1[nH]nc2c3c4c(sc3ncn12)CCCC4`, the inhibition is reported as -8.5%. In the case of `Cc1ccc(S(=O)(=O)N2CCC(C(=O)OCC(=O)N3CC(=O)Nc4ccccc43)CC2)cc1`, the inhibition is reported as 62.2% (active). In the case of `CCCC(C(=O)NCc1ccco1)N(C(=O)CNS(=O)(=O)c1ccccc1)C1CCCC1` (stereo not drawn), the inhibition is reported as 78.3% (active). `CSc1nc(C)nc2c1c(=O)n(C)c(=O)n2C` showed an inhibition of -8.7%. `COc1ccccc1NC(=O)CSc1nc2sc(C)c(C)c2c(=O)n1Cc1ccco1` was tested, and the inhibition was 92.9% (active). With `N#CC1=C(N)N(c2ccc(F)cc2)C(=O)C1` the inhibition was -22.3%. Work on `O=C(O)CSCc1ccc(C(=O)O)o1` yielded an inhibition of -3%. `COc1ccc(C2CC(=O)Nc3cc(C)c(C)cc32)c(OC)c1OC` (stereo not drawn) was tested, and the inhibition was 94.5% (active). Work on `CC(NCCO)C(=O)C12CC3CC(CC(C3)C1)C2` (stereo not drawn) yielded an inhibition of -5.4%. `O=C(CSCc1ccc(Br)cc1)Nc1ccc(S(=O)(=O)N2CCCCCC2)cc1` was tested, and the inhibition was 27.3%. With `CCC1SC2=NCCN2C1(O)c1ccc(Cl)cc1` (stereo not drawn) the inhibition was 94.6% (active). In the case of `CCOC(=O)c1cc(NC(=O)c2cccnc2)cc(C(=O)OCC)c1`, the inhibition is reported as 22.9%. In the case of `O=C(COc1ccccc1Cl)Nn1cnnc1`, the inhibition is reported as 41.3%. For `C1=C(N2CCOCC2)/C(=C/c2nc3ccccc3[nH]2)CC1`, the inhibition was 20.6%. `c1ccc(Nc2nc(-c3ccncc3)cs2)nc1` was tested, and the inhibition was 98.6% (active). `COC(=O)c1cccc(NC(=O)CSc2nc(C)cc(=O)[nH]2)c1` gave an inhibition of 20.8%. With `O=C(NCc1ccc(Cl)c(Cl)c1)c1cccnc1` the inhibition was 62.7% (active). For `CCn1ncc(C2=NOC(C(=O)N3CCN(c4ccccc4)CC3)C2)c1C` (stereo not drawn), the inhibition was -20.9%. In the case of `Cc1noc(NS(=O)(=O)c2ccc(N/C=C/C(=O)c3ccccc3)cc2)c1C`, the inhibition is reported as -5.7%. In the case of `O=C(c1cccc(F)c1)N1CCN(c2ccc([N+](=O)[O-])c(N3CCCCC3)c2)CC1`, the inhibition is reported as 49%. Work on `Cc1cc(C(F)(F)F)nn1-c1nc(-c2ccco2)cc(C(F)(F)F)n1` yielded an inhibition of 2.2%. With `Cc1cc(NC(=O)/C=C/C(=O)N(c2ccccc2C)C(C(=O)NC2CCCC2)c2ccc(F)cc2)no1` (stereo not drawn) the inhibition was 10.8%. `NS(=O)(=O)c1ccc(NS(=O)(=O)/C=C/c2ccccc2)cc1` gave an inhibition of 38.8%. In the case of `COc1ccc(N2CCN(C(c3cc4ccc(C)cc4[nH]c3=O)c3nnnn3C3CCCC3)CC2)cc1` (stereo not drawn), the inhibition is reported as 54.4% (active). For `COc1ccc(C2C(C(=O)N3CCN(c4ccc(OC)cc4)CC3)c3ccccc3C(=O)N2C)cc1` (stereo not drawn), the inhibition was 2.6%. For `CC(C)C1C2=C(CC(C)(C)CC2=O)ON1c1ccccc1` (stereo not drawn), the inhibition was 34.7%. `Cc1ccccc1NC(=O)C(C)c1ccc(-c2ccccc2)c(F)c1` (stereo not drawn) gave an inhibition of 7.1%. With `COc1ccccc1-c1nnc(SCC(=O)Nc2ccccc2)o1` the inhibition was 69.7% (active). With `COc1ccccc1OCCOc1ccc(/C=N/n2cnnc2)cc1` the inhibition was 38.5%. In the case of `COC(=O)Cc1c(C)c2ccc(OCC(=O)NCc3ccc4c(c3)OCO4)cc2oc1=O`, the inhibition is reported as 21.2%. In the case of `Cc1nnc(NC(=O)CCCOc2ccccc2)s1`, the inhibition is reported as 24.7%. In the case of `Cc1cc(C(F)F)n2nc(C(=O)Nc3ccc(S(=O)(=O)NC45CC6CC(CC(C6)C4)C5)cc3)nc2n1`, the inhibition is reported as 21.2%. Work on `COC(=O)C(CC(=O)Nc1cc(C)ccc1C)Nc1ccccc1OC` (stereo not drawn) yielded an inhibition of 15.3%. `O=C1c2cccnc2C(=O)N1Cc1cccs1` gave an inhibition of 21.3%. Molecule `Cc1ccsc1C(=O)OCC(=O)c1cc2ccccc2o1` has an inhibition of 44.1%. In the case of `O=C(c1ccco1)N1CCN(C(=O)C2CCCN(S(=O)(=O)c3cccc4nsnc34)C2)CC1` (stereo not drawn), the inhibition is reported as 1.6%. Molecule `COc1nc(Oc2ccc(=O)n(C)n2)nc(N(C)C)n1` has an inhibition of -17.1%. Work on `O=C(c1ccccc1)c1cccn1CC(=O)N1CCN(c2ccc(F)cc2)CC1` yielded an inhibition of 33.3%. For `CCOc1ccc2nc(NCCNS(=O)(=O)c3ccccc3)c(C#N)cc2c1`, the inhibition was 24.6%. `COc1ccc(CCNC(=O)c2ccc3c(c2)NC(=O)C(N2CCOCC2)S3)cc1OC` (stereo not drawn) gave an inhibition of 43.7%. `Cc1ccccc1OCc1nnc(SCC(=O)N2c3ccccc3Sc3ccc(Cl)cc32)o1` gave an inhibition of 12%. In the case of `Cc1ccc(C(c2nnnn2CS(=O)(=O)c2ccc(C)cc2)N2CCC(C)CC2)cc1` (stereo not drawn), the inhibition is reported as 3.8%. In the case of `CCN(CCCNC(=O)C1CCN(S(=O)(=O)c2cnc[nH]2)CC1)c1ccccc1`, the inhibition is reported as 70.9% (active). In the case of `O=C(CSCc1ccccc1Cl)NNC(=O)c1ccccc1`, the inhibition is reported as 40.1%. Work on `COCCNC(=O)COc1ccc(C)c(C)c1` yielded an inhibition of -3.5%. With `Cc1cccc(NC(=O)c2ccc(OCC(=O)NCc3ccccc3)cc2)c1C` the inhibition was -8%. In the case of `COC(=O)Cn1cc(C(=O)c2cccs2)c2ccccc21`, the inhibition is reported as 26%. `CCCC1NC(=O)NC(C)=C1C(=O)OCC` (stereo not drawn) showed an inhibition of 17%. Molecule `Cc1ccc(Nc2nc(C)cc(C)c2C(N)=O)cc1` has an inhibition of 7.6%. For `Cc1ccc(S(=O)(=O)N2CC(=O)Nc3ccccc32)cc1C`, the inhibition was 60.4% (active). `Clc1ccc(Cl)c(Oc2ccc(Oc3nc(Cl)ccc3Cl)cc2)n1` showed an inhibition of -4.8%. In the case of `N#Cc1nc(N)nc(N(c2ccccc2)c2ccccc2)n1`, the inhibition is reported as 10.4%. `CCOc1c2ccc(C(=O)NCc3ccc4c(c3)OCO4)cc2nn1C` showed an inhibition of 31.5%. For `O=c1cc(CO)oc(CN2CCC(Cc3ccccc3)CC2)c1O`, the inhibition was 15.2%. `O=C(Nc1ccc(Cl)c(Cl)c1)N1CC=C(c2ccccc2)CC1` was tested, and the inhibition was 28.4%. For `Cc1nc2cc(NC(=O)CSc3nc4c(C)cccc4cc3C#N)ccc2s1`, the inhibition was 6.7%. With `COC(=O)Nc1sc2nc(C)cc(C)c2c1-n1cccc1` the inhibition was 19.5%. `Cc1ccc(NC(=O)CN2CCC3(O)CCCCC3C2c2ccc3c(c2)OCO3)c(C)c1` (stereo not drawn) was tested, and the inhibition was 63.9% (active). In the case of `CN(C(=O)COc1nnc(-c2cccs2)c(-c2cccs2)n1)c1ccccc1`, the inhibition is reported as 75.5% (active). With `CCNC(=O)NC(=O)C(C)OC(=O)c1cc(S(=O)(=O)N2CCCCCC2)ccc1OC` (stereo not drawn) the inhibition was 66% (active).
